Assay outcomes deposited in PubChem by National Center for Advancing Translational Sciences (NCATS).
Rows were chosen to be rich in hits. Some 19% of all compounds tested hit in one or more screens of this group.
TGFb SMAD3 inh: blocks TGF-b signaling; HepG2 CAGA-GFP TGF-b/SMAD3 reporter, GFP fluorescence, 18 h; TGF-beta stimulated, 500 pg/mL final; Potency, µM (doses to about 46.1 µM), for inactives: at the highest dose activity, negative = inhibition, hits mostly inhibitors; hit rate 1.2% among 410,000; AID 588855; also: potency is read from the fitted curve at half-maximal effect; % is scaled to controls: 0 for no effect and ±100 for the full control effect; nearly all actives have a fitted effect of over 65% in size
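First, reporter cells (HEPG2 CAGA-GFP) rested 2 h at 37 degrees C. Next, compounds were pinned in and TGF-beta added to 500 pg/mL final. After 18 h, GFP was imaged per cell and summed per well.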
HepG2 tox: HepG2 cytotoxicity, counter-screen for TGF-b inhibitors; HepG2 CAGA-GFP viability, ATP luminescence, 18 h; Potency, µM (highest dose often 46.1 µM), for inactives: at the highest dose activity change, negative = cytotoxicity, hits mostly cytotoxic; hit rate 0.76% among 410,000; AID 588856; also: potency is read from the fitted curve at half-maximal effect
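HepG2 CAGA-GFP cells (1000/well, DMEM with 1% FBS) received compound, then TGF-beta at 500 pg/mL final, and were incubated 18 hours at 37 degrees C. Viability was read by CellTiter-Glo luminescence. Media-only wells were set as complete cell-killing and DMSO as no toxicity.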
ASM inhibitor: human S-ASM enzyme inhibition | P17405 | placental ASM, HMU-PC fluorogenic substrate, 60 min | Potency, µM (titrated, usually from 57.5 µM), for inactives: top-dose activity change, negative = inhibition, actives largely listed as inhibitors | hit rate 0.006% among 340,000 | AID 504937; also: potency is read from the fitted curve at half-maximal effect
Target sequence (P17405 47-631 limits assumed): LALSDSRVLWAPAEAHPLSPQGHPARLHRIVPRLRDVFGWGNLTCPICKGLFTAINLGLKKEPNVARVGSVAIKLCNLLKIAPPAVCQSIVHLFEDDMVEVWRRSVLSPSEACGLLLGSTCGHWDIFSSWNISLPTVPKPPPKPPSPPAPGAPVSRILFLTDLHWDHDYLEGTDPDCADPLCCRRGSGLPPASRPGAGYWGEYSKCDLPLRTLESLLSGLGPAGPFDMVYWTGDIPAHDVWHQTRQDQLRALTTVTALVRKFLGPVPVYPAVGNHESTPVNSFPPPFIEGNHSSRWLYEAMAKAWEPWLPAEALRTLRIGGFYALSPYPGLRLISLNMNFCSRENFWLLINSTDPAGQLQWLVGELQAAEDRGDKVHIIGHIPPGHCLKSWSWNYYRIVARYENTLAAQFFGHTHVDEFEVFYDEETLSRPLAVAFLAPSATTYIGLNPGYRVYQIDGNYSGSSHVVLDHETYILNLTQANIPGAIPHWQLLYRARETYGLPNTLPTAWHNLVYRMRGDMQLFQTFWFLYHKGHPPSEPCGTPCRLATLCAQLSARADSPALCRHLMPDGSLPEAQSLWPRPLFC
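HMU-PC0 cleavage (9 uM final) by human placental ASM, 60 min at 37 °C following 10 min compound exposure at RT; stopped at pH 10, fluorescence Ex 386/Em 447 nm.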
TDP1 cell CPT: growth inhibition of DT40 Tdp1-/-;hTDP1 cells with camptothecin (screen for TDP1 inhibitors). chicken DT40 Tdp1-/-;hTDP1 cells + 20 nM CPT, ATP luminescence, 48 h. Potency, µM (doses to about 46.2 µM), for the others: at the highest dose activity change, negative = growth inhibition, hits mostly inhibitors. hit rate 12% among 420,000; also: potency is read from the fitted curve at half-maximal effect; % is scaled to controls: 0 for no effect and ±100 for the full control effect; nearly all actives have a fitted effect of over 55% in size
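Cell growth measured by CellTiter-Glo luminescence after a minimum 48 h, 37 C compound exposure with 20 nM CPT in Tdp1-knockout DT40 cells stably expressing hTDP1, seeded 400/well; qHTS titration format.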
DT40 TDP1 no CPT: qHTS for Inhibitors of human tyrosyl-DNA phosphodiesterase 1 (TDP1): qHTS in cells in absence of CPT. DT40 Tdp1-/- hTDP1 cells, no CPT, ATP luminescence, 48 h. hit rate 15% among 420,000. Potency, µM (top dose mostly 46.2 µM), without a hit: at the top dose activity change, negative = growth inhibition, hits mostly inhibitors; also: potency is read from the fitted curve at half-maximal effect; % is scaled to controls: 0 for no effect and ±100 for the full control effect; nearly all actives have a fitted effect of over 55% in size
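Growth of hTDP1-complemented DT40 Tdp1-knockout cells is measured by ATP luminescence after at least 48 hr compound exposure at 37 °C, with DMSO substituting for the 20 nM CPT used in the parallel screen.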
IL-1B inflam inh: blocks inflammasome-driven IL-1 beta release; THP-1 LPS/ATP IL-1B secretion, AlphaLISA, 16 h; hits give low values; activity change, % at 57.5 µM; hit rate 4.7% among 360,000; AID 743279; in the data active = activity change below about -50%; inconclusive = mostly about -30% to -49%; also: % is scaled to controls: 0 for no effect and ±100 for the full control effect
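THP-1 cells pretreated 1 hr with compounds (up to 57.5 uM final), then stimulated with LPS (250 ng/mL final) plus ATP (1.25 mM final); secreted IL-1B measured by AlphaLISA after 16 hr, decreased signal indicating inhibition.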
Numbers without * were called inactive; i = inactive; u = inconclusive; x = no result shown. Unless noted, calls follow the shape of the dose curve; as a rule, active = well fitted curve in the direction sought with a large enough effect; inconclusive = small, poorly fitted or top-dose-only effect, or another doubt; inactive = no such curve, though single readings can be large; an effect the other way counts as inactive or inconclusive.

SMILES	TGFb SMAD3 inh	HepG2 tox	ASM inhibitor	TDP1 cell CPT	DT40 TDP1 no CPT	IL-1B inflam inh
O=C(c1cccc(F)c1)N1CCC2(CC1)CN(c1ccc(-c3ccccc3)cc1)C2	x	x	x	u	15µM*	x
C[C@H](OC(=O)c1[nH]cnc1C(=O)N1CCN(C(=O)OC(C)(C)C)CC1)c1ccccc1	-3%	-11%	5%	u	26µM*	39
Cc1cccc2c(=O)[nH]c3c(-c4nc(-c5ccc(Cl)cc5)cs4)c(O)cn3c12	4%	-27%	x	4µM*	7.1µM*	x
NC(=O)CC(NC(=O)c1ccccc1)c1ccc(N2CCN(c3ccccn3)CC2)c([N+](=O)[O-])c1 (stereo not drawn)	u	0%	0%	21µM*	21µM*	2
C/C=C(\C)CN1CCC(Oc2cccc(C(=O)NCc3ccccn3)c2)CC1	-3%	-11%	3%	-1%	u	-3
COc1ccc(CC(=O)NCC(c2ccc(N(C)C)cc2)N2CCOCC2)cc1 (stereo not drawn)	-33%	-34%	x	u	u	x
O=C(COC(=O)CNS(=O)(=O)c1ccccc1)Nc1ccc(Cl)cn1	0%	5%	-2%	-1%	-1%	19
CCCS(=O)(=O)NC(=O)C1(C)CCN1C(=O)Cc1ccc(Cl)cc1Cl (stereo not drawn)	-5%	-5%	x	8%	-1%	-6
Cc1ccc(-n2c(N)c(C#N)c(-c3ccc(Cl)cc3)c(C#N)c2=O)cc1	u	-32%	9%	u	-19%	-2
Cc1ccc(CNC(=O)c2c(-c3ccc(F)cc3F)noc2C)o1	-8%	-17%	x	-25%	-26%	x
C[C@]12CCC(=O)C=C1CC[C@@H]1[C@@H]2CC[C@@]2(C)[C@H]1CC[C@]2(O)C(=O)CO	7%	-33%	-2%	u	u	-13
COc1ccc(-c2c(C)nn3c(N4CCOCC4)cc(C)nc23)cc1OC	0%	-1%	-1%	2%	1%	-13
O=C(NCCc1ccccc1)c1nc2nc(-c3cccs3)cc(C(F)(F)F)n2n1	-20%	-15%	i	21µM*	29µM*	0
S=C(NCCc1ccccc1)N1CCCC1	6%	13%	5%	11%	9%	-7
Cc1[nH]c2ccccc2c1C(=O)CN(C)c1ccccc1	u	-27%	x	-114%	u	x
COc1cccc(-c2nc(N3CCCC3)c3ccccc3n2)c1O	-3%	0%	-13%	18µM*	12µM*	16
CC(C)c1ccc(NC(=O)c2cc3c(s2)-c2ccccc2SC3)cc1	x	-14%	x	18µM*	u	x
CCN(CC)c1ccc(C=C2SC(=S)NC2=O)cc1	134%	-9%	u	13µM*	u	0
NNC(=O)CNC(c1ccccc1)c1cc(Br)ccc1NC(=O)CCN1CCOCC1 (stereo not drawn)	-6%	-21%	4%	23µM*	13µM*	-1
CN(C)CCN(C(=O)C1CCN(S(=O)(=O)c2cccs2)CC1)c1nc2ccccc2s1	19%	5%	-2%	11%	1%	-19
CCN(CC)CCN1c2ccccc2Sc2ccccc21	-7%	-9%	1%	u	u	0
Cc1cc(C)cc(N(CC(=O)NC2CCC(C)CC2)S(=O)(=O)c2c(C)noc2C)c1 (stereo not drawn)	-13%	14%	6%	21µM*	u	-7
CCCNC(=O)C1(C)CCCN(CCC(=O)c2ccccc2)C1 (stereo not drawn)	16µM*	14µM*	x	5.8µM*	7.3µM*	u
COc1ccc(S(=O)(=O)N2CCN(C(=O)c3c(C)nn(-c4ccccc4)c3Cl)CC2)cc1	-2%	-30%	6%	u	23µM*	-11
CCOc1ccccc1NC(=O)C(CC)Sc1nc2ccncc2[nH]1 (stereo not drawn)	-12%	-12%	0%	u	16µM*	11
SMILES	TGFb SMAD3 inh	HepG2 tox	ASM inhibitor	TDP1 cell CPT	DT40 TDP1 no CPT	IL-1B inflam inh
CCCOc1ccc(C(=O)Nc2ccc(NC(=O)c3ccccc3)c(C)c2)cc1	12%	-13%	x	u	16µM*	x
Cc1cc(C(=O)C(=O)O)c(C)n1-c1ccc(Cl)c(Cl)c1	12%	-19%	6%	7%	-5%	u
CCNS(=O)(=O)c1ccc(NC(=O)CC(C)c2ccccc2)cc1 (stereo not drawn)	-1%	-7%	1%	-3%	-18%	9
Cc1cc(-n2c(SCC(=O)Nc3ccc(F)c(F)c3)nc3n[nH]c(C)c3c2=N)ccc1Cl	u	-3%	0%	2.6µM*	1.5µM*	-6
CSc1ccc(-c2nc3ccc(C)cn3c2Nc2ccccc2C)cc1	18%	-8%	x	-18%	7%	x
Cc1cccc(N2CCN(C(=O)c3cnn(-c4cccc(Cl)c4C)c3C3CCNCC3)CC2)c1C	18µM*	-94%	x	3.7µM*	5.2µM*	x
CCN(CC)Cc1c(O)ccc2c(=O)c(-c3ccc4c(c3)OCCO4)coc12	8%	-16%	58%	3.3µM*	10µM*	1
Cc1csc2nc(COC(=O)c3ccc(NC(=O)C(C)Oc4ccccc4)cc3)cc(=O)n12 (stereo not drawn)	-19%	-3%	x	u	u	x
O=C(NCC(c1ccco1)N1CCCCC1)c1ccc(NS(=O)(=O)c2ccc(F)cc2)cc1 (stereo not drawn)	-6%	-20%	8%	-20%	u	13
CCOc1cccc(C2c3c(oc4ccc(F)cc4c3=O)C(=O)N2CCOC)c1 (stereo not drawn)	u	-27%	x	5%	-4%	x
Cc1cc(/C=C(\C#N)C(=O)NC2CCCCCC2)c(C)[nH]1	11%	-4%	9%	-28%	u	-7
COc1ccc(CN(CCC(c2ccccc2)c2ccc(OC(C)C)cc2)C(=O)CCl)cc1OC (stereo not drawn)	u	10µM*	-14%	2.1µM*	2.9µM*	-99*
CCOc1ccc(C(=O)Nc2ccc3c(c2)OCCO3)cc1Br	16%	-50%	x	u	u	x
Cc1cc(C)n(CCc2nc(-c3cc4ccccc4o3)cs2)n1	u	1%	-8%	18µM*	18µM*	-10
COc1ccc(S(=O)(=O)N=C2C=C(C)C(=O)C(C)=C2)cc1	4%	-1%	3%	15µM*	21µM*	-3
C#CCOCCOCCOCCNc1nc(N2CCN(C(=O)C(Cc3cc4ccccc4[nH]3)n3cc(C(N)C(C)CC)nn3)CC2)nc(N2CCN(C(=O)C(Cc3cc4ccccc4[nH]3)n3cc(C(N)C(C)CC)nn3)CC2)n1 (stereo not drawn)	-5%	1%	5%	16µM*	u	-27
